Assay results published in PubChem BioAssay (NCI).
Compounds without any hit were thinned out: in the full panel of roughly 83,000, 20% have a hit.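 For each line, cells grew in 96-well plates with the test compound present at a single concentration for 48 hours.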 Active and inactive are the calls of the source. The calls were made as follows: active = growth percent below 10; inactive = the rest.

Assays:
Experiment in all cases: NCI-60 one-dose screen, 48 h (100 = growth as untreated, 0 = no growth, -100 = all killed)
Conditions in all cases: 10 µM unless noted
[1] = system: DU-145 prostate
[2] = system: K-562 leukemia
[3] = system: MALME-3M melanoma
[4] = system: MDA-MB-231 breast
[5] = system: RXF 393 renal
[6] = system: SF-268 CNS
[7] = system: SF-295 CNS
[8] = system: SF-539 CNS
[9] = system: UACC-257 melanoma
[10] = system: M14 melanoma
[11] = system: HCT-15 colon
[12] = system: HT29 colon
[13] = system: SNB-75 CNS
[14] = system: SNB-19 CNS
[15] = system: PC-3 prostate
[16] = system: SK-MEL-5 melanoma
[17] = system: UACC-62 melanoma
[18] = system: LOX IMVI melanoma
[19] = system: SK-MEL-28 melanoma
[20] = system: U251 CNS

Measured: growth

CSc1nc(NCCO)c(C#N)c(-c2cccc(N)c2)n1
inactive: [1] 106% | [2] 94.4% | [3] 101% | [4] 86.4% | [5] 113% | [6] 96.2% | [7] 96.9% | [8] 91.7% | [9] 100% | [10] 100% | [11] 98.1% | [12] 108% | [13] 58.5% | [14] 96% | [15] 94.7% | [16] 96.5% | [17] 94.8% | [18] 93.5% | [19] 116%

COc1ccc(-c2cc(-c3cccnc3)nc3sc4c(=O)n(-c5ccc(C)cc5)cnc4c23)cc1OC
inactive: [1] 101% | [2] 111% | [3] 102% | [4] 90.1% | [5] 98.5% | [6] 100% | [7] 101% | [8] 89.4% | [9] 104% | [10] 99% | [11] 94.2% | [12] 104% | [13] 74.9% | [20] 103% | [15] 91.2% | [16] 94.2% | [17] 97.3% | [18] 97.9%

CN[C@@]12CC3(C=CC(=O)C=C3)O[C@]1(Cc1ccc(OC)cc1)N(C)C(=O)N2
active: [11] -47.9% | [12] 8.19%
inactive: [1] 101% | [2] 13.1% | [3] 107% | [4] 110% | [5] 50.7% | [6] 96.7% | [7] 109% | [8] 45.3% | [9] 78.8% | [10] 63% | [13] 74.3% | [14] 92.2% | [15] 66.8% | [16] 77.1% | [17] 54.7% | [18] 10.3% | [19] 46.7%

O=S(=O)(Nc1ccc(F)c(Cl)c1)c1ccc(-c2cnc(C3CC3)o2)cc1
active: [5] -9.55% | [7] 5.73% | [8] -14.7% | [12] -3.16% | [13] -14.4% | [16] 6.59%
inactive: [1] 16.3% | [2] 15.4% | [3] 45% | [4] 36.2% | [6] 52.2% | [9] 48.2% | [10] 24.8% | [11] 22.3% | [14] 49.3% | [15] 24.9% | [17] 28.3% | [18] 42.8% | [19] 62.5%

CCCNc1nc(SC)nc(-c2cccc(N)c2)c1C#N
inactive: [1] 109% | [2] 96.8% | [3] 98% | [4] 83.1% | [5] 105% | [6] 91.6% | [7] 98.7% | [8] 102% | [9] 111% | [10] 101% | [11] 102% | [12] 116% | [13] 54.5% | [14] 91.6% | [15] 93.6% | [16] 97.2% | [17] 89.4% | [18] 94.1% | [19] 121%

CC1(C)CC(C(=O)OCCCCCCCCCCC[P+](c2ccccc2)(c2ccccc2)c2ccccc2)C(C)(C)N1O (configuration not stated)
inactive: [11] 88.5% | [20] 110% | [18] 117%
active: [1] -85.3% | [2] -76.3% | [3] -68.3% | [4] -70.2% | [5] -68.8% | [6] -92.9% | [7] -71.3% | [8] -93.1% | [9] -77.1% | [10] -13.2% | [12] -33.9% | [13] -57.9% | [15] -70.1% | [16] -97.6% | [17] -69.3% | [19] -95.2%

C=C1CC[C@@H]2[C@](C)(COC(C)=O)[C@H](OC(C)=O)CC[C@@]2(C)[C@@H]1CC(NCc1ccc(F)cc1)C1=CCOC1=O (some centres not stated)
inactive: [1] 69.8% | [2] 18.8% | [3] 65.1% | [4] 60.9% | [5] 80.6% | [6] 62.6% | [7] 96.1% | [8] 64.4% | [9] 45.8% | [10] 37.3% | [11] 37% | [12] 21.3% | [13] 58.1% | [20] 48% | [15] 20.8% | [16] 11.8% | [17] 32.2% | [19] 77.8%
active: [18] 9.33%

CCCCNP1(NCCCC)=NP(NCCCC)(NCCCC)=NP(NCCCC)(NCCCC)=NP(NCCCC)(NCCCC)=N1
active: [2] -26.4% | [3] -18.1% | [4] -20.9% | [7] -25% | [9] -22.5% | [13] 8.44% | [15] -6.45% | [16] -93.8% | [18] 1.62%
inactive: [1] 16.5% | [5] 16.5% | [6] 25.8% | [8] 34% | [10] 11.8% | [11] 99.3% | [12] 11.9% | [20] 11% | [17] 20.3% | [19] 37.4%

CCCCN(CCCC)Cc1c(C)[nH]c2cc(OC)ccc2c1=O
inactive: [1] 106% | [2] 98% | [3] 98% | [4] 104% | [5] 108% | [6] 95.5% | [7] 98.3% | [8] 110% | [9] 94.5% | [10] 102% | [11] 107% | [12] 93.9% | [13] 89.5% | [20] 98.5% | [15] 85.2% | [16] 101% | [17] 101% | [18] 97.1% | [19] 112%

CNc1cc2nc3cc(NC)c(C)cc3cc2cc1C
inactive: [1] 18.5% | [2] 21.1% | [3] 41.3% | [4] 28.7% | [5] 11.9% | [6] 11.3% | [7] 10% | [8] 10.4% | [9] 29.2% | [10] 24.8% | [11] 11.1% | [12] 10% | [13] 16.5% | [15] 18.2% | [16] 35.7% | [17] 45.7% | [19] 46%
active: [20] 9.07% | [18] 6.5%

Cn1c2ccccc2c2c3c(c4c5ccccc5[nH]c4c21)C(=O)N(N)C3=O
inactive: [1] 57.4% | [2] 49.7% | [3] 69.2% | [4] 82.9% | [5] 67.9% | [6] 45.8% | [7] 27.1% | [8] 20.2% | [9] 76.8% | [10] 37.2% | [11] 68.2% | [12] 60.3% | [13] 63.9% | [20] 37.3% | [15] 59.6% | [16] 31% | [17] 22.6% | [18] 23.4% | [19] 66.5%

O=C(/C=C\c1ccc2ccccc2n1)c1cc(Cl)ccc1O
inactive: [1] 93.3% | [2] 79.4% | [3] 80.5% | [4] 78.3% | [5] 84.2% | [6] 71.6% | [7] 69.9% | [8] 87.2% | [9] 84.9% | [10] 84.6% | [11] 73.6% | [12] 71.6% | [13] 90.6% | [20] 44.3% | [15] 90.9% | [16] 97% | [17] 71.4% | [18] 40.8% | [19] 99.6%

CCN(CC)CCCC(C)NCCCNc1cccc2cccnc12 (configuration not stated)
inactive: [1] 106% | [2] 97.5% | [3] 88.1% | [4] 81.4% | [5] 104% | [6] 86.6% | [7] 98% | [8] 100% | [9] 104% | [10] 104% | [11] 104% | [12] 92% | [13] 89.9% | [20] 91.4% | [15] 87.3% | [16] 98.5% | [17] 90.4% | [18] 85.3% | [19] 123%

CC#CC#Cc1cccc(=O)o1
inactive: [1] 100% | [2] 73.8% | [3] 78.9% | [4] 45% | [5] 47.3% | [6] 50.4% | [7] 96.1% | [8] 76.4% | [9] 72.6% | [10] 74.9% | [11] 36.1% | [12] 45.3% | [13] 82.4% | [20] 75.1% | [15] 78.6% | [16] 70.3% | [17] 40.8% | [18] 61.5% | [19] 23.9%

COc1ccc(CCN2CC=Cn3c2nc2ccccc2c3=O)cc1
inactive: [2] 10.8% | [3] 63.2% | [4] 18.8% | [5] 36.7% | [6] 35.7% | [7] 17.2% | [9] 80.3% | [10] 16.4% | [11] 15.9% | [12] 12.9% | [13] 37.1% | [20] 27.6% | [15] 34.1% | [17] 31.8% | [18] 14.1% | [19] 78.7%
active: [1] 7.97% | [8] -34.1% | [16] -13.8%

Cc1ccc(/C=C2\Oc3cc(OCC(=O)c4ccc(Cl)cc4)ccc3C2=O)cc1
inactive: [1] 112% | [2] 95.2% | [3] 90% | [4] 107% | [5] 99.5% | [6] 119% | [7] 114% | [8] 103% | [9] 98.1% | [10] 102% | [11] 93.1% | [12] 104% | [13] 103% | [20] 97.5% | [15] 428% | [16] 86.3% | [17] 92.7% | [18] 98.8% | [19] 48.4%

CCOC(=O)c1c2ncccc2n2c(=O)n(-c3ccc(Cl)cc3)nnc12
inactive: [1] 112% | [2] 77.7% | [3] 95.7% | [4] 91.2% | [5] 104% | [6] 72.3% | [8] 47.8% | [9] 102% | [10] 81.1% | [11] 96.6% | [12] 108% | [13] 86.7% | [20] 95.1% | [15] 95.6% | [16] 85.8% | [17] 46.6% | [18] 41.1% | [19] 115%
active: [7] 9.85%
